G9a inh: blocks human histone lysine methyltransferase G9a; AID 504332; 350,000 compounds, 8.8% hits; Potency, µM (highest dose often 102 µM), for the others: at the top dose activity, negative = inhibition, actives largely listed as inhibitors; G9a H3K9 monomethylation, AlphaScreen, 2 h; also: % is scaled to controls: 0 for no effect and ±100 for the full control effect; nearly all actives have a fitted effect of over 75% in size
Target sequence (Q96KQ7 913-1193 limits assumed): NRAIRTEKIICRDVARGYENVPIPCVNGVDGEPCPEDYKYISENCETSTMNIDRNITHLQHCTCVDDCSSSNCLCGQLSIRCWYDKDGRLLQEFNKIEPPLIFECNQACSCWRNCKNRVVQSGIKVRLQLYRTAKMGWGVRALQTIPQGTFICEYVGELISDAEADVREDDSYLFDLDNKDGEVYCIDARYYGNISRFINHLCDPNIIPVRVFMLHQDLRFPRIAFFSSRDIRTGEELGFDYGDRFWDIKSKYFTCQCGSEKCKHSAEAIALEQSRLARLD
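Quantitative HTS format: methyltransferase activity on a biotin-tagged H3K9 peptide is measured by AlphaScreen, using a rabbit anti-monomethyl-H3K9 antibody with streptavidin donor and anti-IgG acceptor beads. Final levels are 20 nM enzyme, 500 nM peptide, 20 uM SAM; 2 h RT.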
BAZ2B block: BAZ2B (human) inhibition; AlphaScreen BAZ2B-H3K14Ac peptide displacement; Potency, µM (highest dose often 114 µM), for the others: at the top dose activity change, negative = inhibition, actives largely listed as inhibitors; 360,000 compounds, 4.4% hits; Q9UIF8; also: % is scaled to controls: 0 for no effect and ±100 for the full control effect; nearly all actives have a fitted effect of over 60% in size
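Compounds, titrated to a top concentration of 110 uM, were incubated 30 min at room temperature with preformed BAZ2B/acetyl-K14 H3 peptide complex (50 nM each). Proximity signal was measured by AlphaScreen after 20 min with beads.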
HP1b chromo inh: blocks HP1-beta chromodomain binding to methylated histone tails. 390,000 compounds, 0.56% hits. AlphaScreen HP1-beta / biotin-H3K9me3 peptide binding. Potency, µM (doses to about 114 µM), for the others: at the highest dose activity change, negative = inhibition, actives largely listed as inhibitors. P83916. AID 540317; also: nearly all actives have a fitted effect of over 70% in size
Target sequence (P83916 whole entry, looked up): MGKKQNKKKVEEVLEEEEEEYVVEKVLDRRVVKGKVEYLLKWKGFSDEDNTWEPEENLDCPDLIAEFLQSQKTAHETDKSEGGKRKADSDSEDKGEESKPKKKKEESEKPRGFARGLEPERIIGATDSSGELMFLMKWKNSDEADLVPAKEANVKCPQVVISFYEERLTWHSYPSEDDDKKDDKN
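AlphaScreen: HP1-beta (50 nM) preformed 30 min with biotin-H3(1-18)K9me3 peptide (50 nM) in PBS pH 7.4, 0.01% Tween-20. Compound added for 30 min at RT, then streptavidin donor/nickel chelate acceptor beads (10 ug/mL) for 30 min.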
JMJD2A Tudor: blocks the human JMJD2A Tudor domain. O75164. AlphaScreen JMJD2A-Tudor / H3K4me3 peptide binding. Potency, µM (top dose mostly 114 µM), for the others: at the top dose activity change, negative = inhibition, usual class: inhibitors. 390,000 compounds, 4.4% hits. AID 504339; also: % is scaled to controls: 0 for no effect and ±100 for the full control effect; nearly all actives have a fitted effect of over 50% in size
PLK1 PBD block: inhibitors of human PLK1 polo-box domain binding | 360,000 compounds, 2.8% hits | Plk1 PBD binding of FITC phosphopeptide, fluorescence polarization | Potency, µM, without a hit: max response, negative = inhibition, most hits filed as inhibitors | AID 720504; also: series mostly up to about 57 µM; % is scaled to controls: 0 for no effect and ±100 for the full control effect; nearly all actives have a fitted effect of over 65% in size
Sfp inh: blocks B. subtilis Sfp PPTase activity; Potency, µM, for inactives: largest response in the series, negative = inhibition, hits mostly inhibitors; 310,000 compounds, 3.5% hits; AID 1490; Biochemical Sfp PPTase activity, qHTS; Q9F4F7;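 also: the enzyme is Sfp with the accession as filed and its product quenches rhodamine fluorescence; 0% = enzyme reaction without inhibitor and -100% = no enzyme wells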
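Reaction rates are the 30-min fluorescence difference (ex 525, em 598 nm) in wells containing 15 nM Sfp, 5 uM rhodamine-CoA and 12.5 uM BHQ-2-YbbR at pH 7.6 with 10 mM MgCl2.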
* hit, by the source's call; ? = inconclusive; . = no result shown; [ ] = dose if it differs, or a comment. The list is not random: actives were taken first. Their share in the collection is about 12%. Calls follow the shape of the dose curve; as a rule, active = well fitted curve in the direction sought with a large enough effect; inconclusive = small, poorly fitted or top-dose-only effect, or another doubt; inactive = no such curve, though single readings can be large; an effect the other way counts as inactive or inconclusive. Potency is read from the fitted curve at half-maximal effect.

SMILES	G9a inh	BAZ2B block	HP1b chromo inh	JMJD2A Tudor	PLK1 PBD block	Sfp inh
CCOc1ccc(S(=O)(=O)n2cc(F)c(=O)[nH]c2=O)cc1	.	-12%	15%	-25%	-10%	1%
S=C(NCc1ccncc1)Nc1ccc(Cl)c(Cl)c1	29%[59 µM]	0%	54%	-15%	-7%	7%
Cc1ccc(C(=O)Oc2oc(-c3ccccc3)nc2C=Nc2ccc(N(C)C)cc2)cc1	61%[59 µM]	46%	37%	-15%	72%	?
O=C(O)c1ccc2c(c1)C1C=CCC1C(c1ccncc1)N2 (stereo not given)	?	56µM*	27%	-3%	1%	?
CN(Cc1ccco1)C(=O)CSc1nc(C2CC2)n(-c2ccccc2)n1	32µM*	?	31%	-19%	-12%	.
CN(C(=O)c1ccncc1)c1nnc(-c2cccnc2)s1	16%[59 µM]	-5%	18%	-11%	-6%	18%
Cc1cccc(OCC(=O)N(Cc2ccc(N(C)C)cc2)Cc2ccco2)c1C	14µM*	10µM*	?	22µM*	.	.
COc1ccccc1C1C2=C(CC(C)(C)CC2=O)Nc2nnnn21 (stereo not given)	28µM*	-28%	9%	-14%	3%	6%
O=C(Nc1ccc(S(=O)(=O)Nc2cnc3ccccc3n2)cc1)c1ccc(Br)o1	45µM*	0%	16%	-18%	-8%	17%
Cc1ccc2cc(CN(Cc3cccs3)C(=O)c3ccco3)c3nnnn3c2c1C	16%[59 µM]	14%	.	.	.	-2%
CCn1c2ccccc2c2cc(C3C(C#N)=C(N)Oc4n[nH]c(COC)c43)ccc21 (stereo not given)	?	-37%	-5%	?	6µM*	-5%
Oc1ccc(-c2csc(Nc3cccc4ccccc34)n2)cc1O	13µM*	35µM*	?	40µM*	19µM*	50µM*
CCN(CC)c1ccc(N=Cc2ccc(N(CC)CC)cc2O)cc1	?	18µM*	?	40µM*	71%	?
CCc1ccc(NC(=O)CSC2=Nc3ccccc3C3=NC(CCC(=O)NCc4ccco4)C(=O)N23)cc1 (stereo not given)	-2%[59 µM]	-14%	-7%	-13%	.	.
Cc1ccc(C(OCC(O)CNC(CO)C(O)c2ccc([N+](=O)[O-])cc2)c2ccccc2)cc1 (stereo not given)	13µM*	50µM*	?	40µM*	-5%	-22%
O=C(O)COc1ccc(OCCNC[C@H](O)COc2ccccc2)cc1	?	.	.	.	.	2%
Cc1cc2c(cc1C)N(C(=O)CCl)CCN2C(=O)CCl	.	.	30%	40µM*	?	.
Oc1ccc(Cl)cc1CNc1cccc2cccnc12	-17%	?	14%	?	-3%	-21%
Cc1cccn2c(CNCC3OCCc4ccccc43)c(C(=O)N3CCCCC3)nc12 (stereo not given)	.	-7%	20%	-23%	-7%	-1%
COc1ccc(C)cc1NC(=O)C1CCCN1S(=O)(=O)c1ccccc1F (stereo not given)	8.9µM*	11%	42%	4%	0%	.
O=C(CSC(=S)N1CCOCC1)Nc1ncc2c(n1)CC(c1ccco1)CC2=O (stereo not given)	4%	-14%	36%	4%	2%	1%
CN(C)CCNC(=S)Nc1ccc(-c2nc3ccccc3[nH]2)cc1	50µM*	-8%	55%	-15%	-10%	2%
Nc1ccccc1Nc1nc2ccccc2[nH]1	89µM*	?	-7%	-26%	-18%	3%
COc1ccc(N2CCN(C(=O)CCc3nnc4ccc(N5CCC(C)CC5)nn34)CC2)cc1	-16%	-28%	8%[57 µM]	-17%	0%	-6%
Cc1cc(C(=O)NCCCN2CCN(C3CCCCC3)CC2)n(-c2ccccc2)n1	-27%	-3%	19%	-22%	-15%	-12%
SMILES	G9a inh	BAZ2B block	HP1b chromo inh	JMJD2A Tudor	PLK1 PBD block	Sfp inh
Cc1nn(Cc2ccc(C(=O)NC(C)(C)C)o2)c(C)c1Br	?	-5%	45%	-5%	-20%	56µM*
CCOc1ccc(CCNC(=O)COC(=O)c2cccc(S(=O)(=O)N3CCCC3)c2)cc1OCC	-35%	7%	18%	-6%	-4%	.
O=C(c1cccc(S(=O)(=O)N2CCOCC2)c1)N1CCN(Cc2ccc3c(c2)OCO3)CC1	40µM*	-26%	15%	-11%	-2%	7%
CC1=C/C(=N\Nc2ccccc2[N+](=O)[O-])CC(C)(C)C1	3.5µM*	2.8µM*	7.1µM*	7.9µM*	-6%	-8%
C[C@@H]1CN([C@@H](C)CO)C(=O)c2cc(NC(=O)Nc3ccc(F)cc3)ccc2O[C@@H]1CN(C)Cc1ccc(Oc2ccccc2)cc1	.	.	-9%	?	-2%	.
CCNC(=S)/N=C(\N)Nc1nc(C)c2cc(C)ccc2n1	?	11µM*	12%	?	-6%	3%
CCCn1nnnc1NC(=O)COc1ccc(Br)cc1	-8%	79µM*	40%	?	-4%	6%
COc1ccc(-c2nc(-c3ccccc3)c(-c3cc([N+](=O)[O-])ccc3C)[nH]2)cc1O	50µM*	40µM*	?	45µM*	-5%	12%
Cn1c(=O)cc(SCC(=O)N2CCN(C3CCCCC3)CC2)c2ccccc21	.	.	3%	-20%	0%	.
O=C(CSc1nc2scc(-c3ccccc3)c2c(=O)[nH]1)N1CCCCC1	50µM*	-27%	14%	-9%	-16%	-9%
CC(NC(=O)Cn1c(-c2cccs2)cc2cc(F)ccc21)c1ccccc1 (stereo not given)	-4%[59 µM]	-1%	31%	6%	.	.
CC(C)(C)CN1CCN(CC#Cc2ccccc2)CC1CCO (stereo not given)	.	-3%	21%	-24%	-4%	5%
O=C(Cn1cc2c(n1)CCCCC2)NCc1ccccc1	9%	-7%	5%	-25%	30µM*	1%
COC(=O)c1cccnc1-n1c(=O)c2cccnc2n(CC(=O)Nc2ccccc2F)c1=O	-8%[59 µM]	0%	17%	-2%	.	.
Cc1ccc(-n2cccc2/C=C2\C(=N)N3N=C(c4ccco4)SC3=NC2=O)cc1	10µM*	35µM*	-3%	?	30µM*	-28%
COCCCNC(=O)C1=CCN(S(=O)(=O)c2ccc(C)cc2)CC1	35µM*	-12%[57.1 µM]	48%	-4%	-2%	9%
COC(=O)[C@@]1(Cc2ccc(OC)cc2)[C@H]2c3cc(C(=O)N(C)C)n(CCO)c3C[C@H]2CN1C(=O)c1ccccc1	.	.	.	.	.	22%
Cc1cc(C)nc(NS(=O)(=O)c2ccc(NC(=S)NC(=O)c3cccnc3)cc2)n1	50µM*	-17%	-2%	-16%	-24%	40µM*
CCOC(=O)c1scc(-c2ccccc2)c1S(=O)(=O)Nc1ccccc1OC	14µM*	?	-20%	-24%	.	.
CCCCN1CC(=O)N2[C@H]3c4cc(C)ccc4OC[C@@H]3[C@H](C(=O)OCC)[C@]2(C)C1=O	-2%[0.501 µM]	5%	69%	-12%	-19%	.
